# Source: PubChem BioAssay AID504848 (National Center for Advancing Translational Sciences (NCATS), 2011)
# Screen size: about 2,300 compounds; about 1,400 (61%) were called active. Inconclusive results (about 29%) are left out. The set was probably picked from earlier hits. The list shows a part of the results. A number with no mark means an inactive call. Calls follow the shape of the dose curve; as a rule, active = well fitted inhibition curve with a large enough effect; inconclusive = small, poorly fitted or top-dose-only effect, or effect the other way; inactive = no such curve, though single readings can be large or run the other way.
# Assay: Confirmation screen for delayed death inhibitors of the malarial parasite plastid, 96 hour incubation; also: nearly all actives have a fitted effect of over 60% in size
# Settings: P. falciparum luciferase growth in erythrocytes; series mostly up to 28.7 µM; activity change, negative = inhibition: at the top concentration
# How it was run: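 Two-generation (96 h, 37 C) exposure of P. falciparum carrying an integrated firefly luciferase reporter in erythrocytes, 0.1% parasitemia and 2% hematocrit final, Albumax-supplemented RPMI. Luminescence decrease measures growth inhibition.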
# % is scaled to controls: 0 for no effect and ±100 for the full control effect; potency is read from the fitted curve at half-maximal effect.
Structure (SMILES),Potency,"activity change, negative = inhibition [%]"
Cn1c(=O)n(Cc2ccccc2)c(=O)c2c1nc1n2CCN1Cc1ccco1,7.94 µM (active),
CCOC(=O)Cn1c(S(=O)(=O)Cc2cccc(F)c2)nc(-c2ccccc2)c1-c1ccccc1,7.08 µM (active),
CCc1nc(SCC(=O)Nc2ccccc2OC)c2c(C)c(C)sc2n1,12.6 µM (active),
Oc1ccc(-c2n[nH]c(=S)n2-c2ccc3c(c2)OCCO3)c(O)c1,0.355 µM (active),
COC(=O)C(=C/C(C)=C/c1cccs1)C(=O)OC,12.6 µM (active),
COc1ccc2c(C)cc(Sc3nnnn3-c3ccccc3)nc2c1,15.8 µM (active),
CCc1ccc(C2c3[nH]c4ccccc4c3CCN2C(=O)c2cc(C)nn2C)cc1 (configuration not stated),3.55 µM (active),
CCOC(=O)c1c(NC(=O)c2c(-c3ccccc3)noc2C)sc(C)c1-c1ccccc1,5.01 µM (active),
CCOC(=O)CSc1nnc(CNc2nc(-c3ccccc3)cs2)n1C,10 µM (active),
CCN(CC)C(=O)CSc1nc(COc2ccccc2)nc2ccccc12,11.2 µM (active),
CCCSc1sc(C(=O)OC)c(-c2cccs2)c1C#N,,-103
COc1ccccc1NS(=O)(=O)c1ccc2oc(SCc3ccc(C#N)cc3)nc2c1,12.6 µM (active),
O=C(C1=C[C@@H](c2csc3ccccc23)C[C@@H](OCCCCO)O1)N1CCN(Cc2ccc3c(c2)OCO3)CC1,3.98 µM (active),
COc1ccc(CCNc2cc(C)nc3c(-c4ccc(Cl)cc4)c(C)nn23)cc1OC,11.2 µM (active),
CCCCCCn1c(SCCC)nc2c1c(=O)[nH]c(=O)n2C,14.1 µM (active),
Cc1c(-c2ccccc2)nc2ccccc2c1C(=O)Nc1ccncc1,0.178 µM (active),
CCOC(=O)c1ccc(CNC(=O)c2cc(COc3ccccc3SC)on2)o1,,-8.32
O=C(Nc1ccccc1)C1=C[C@@H](C2CCCCC2)C[C@@H](OCc2ccc(CO)cc2)O1,10 µM (active),
CCOC(=O)C1=C(C)N=c2s/c(=C\c3ccc(OCC(=O)O)cc3)c(=O)n2C1c1ccc(OC(C)C)cc1 (configuration not stated),2.51 µM (active),

Structure (SMILES),Potency,"activity change, negative = inhibition [%]"
CN(C)C1(CNC(=O)C2CCC(=O)N(Cc3ccc(Cl)cc3)C2)CCCCC1 (configuration not stated),5.62 µM (active),
COc1ccc(Cl)cc1NC(=O)c1noc(C)c1[N+](=O)[O-],12.6 µM (active),
Cc1ccc(C)c(-c2nnc(OCC(=O)Nc3cc(C)on3)c3ccccc23)c1,12.6 µM (active),
Cc1ccccc1CN(C)Cc1cc(=O)oc2c(C)c(C)ccc12,15.8 µM (active),
N#Cc1c(SCC(=O)Nc2ccc(C(F)(F)F)cc2)sc2c(O)cc(=O)[nH]c12,0.0891 µM (active),
Cn1nc(C(F)(F)F)c(C(=O)Nc2ccc(F)cc2F)c1Sc1ccc(C(F)(F)F)cc1,7.94 µM (active),
COc1cc2c(cc1OC)-c1cc(N3CCc4ccccc43)nc(=O)n1CC2,5.01 µM (active),
O=S(=O)(c1cccs1)N1CCN(c2ccnc3cc(Cl)ccc23)CC1,4.47 µM (active),
Cc1c(O)ccc(C(=O)CN2CCN(Cc3ccc4c(c3)OCO4)CC2)c1O,5.01 µM (active),
CCN(CC(=O)Nc1c(F)cccc1F)C(=O)c1ccc(S(=O)(=O)NCc2ccco2)cc1,,-12.1
CC(C)c1ccc2[nH]c(O)c(N=NC(=O)c3ccc(CSc4nncn4C)cc3)c2c1,2.24 µM (active),
CCc1ccc(NC(=O)CN(c2cc(C)cc(C)c2)S(=O)(=O)c2c(C)[nH]c(=O)[nH]c2=O)cc1,12.6 µM (active),
CS(=O)(=O)Nc1ccc(C2=NN(C(=O)c3ccco3)C(c3ccc(F)cc3)C2)cc1 (configuration not stated),10 µM (active),
CC[C@@H](C)C(NC(=O)OC(C)(C)C)c1cn([C@@H](Cc2ccc(O)cc2)C(=O)N2CCN(C(=O)OC(C)(C)C)CC2)nn1 (some centres not stated),8.91 µM (active),
O=C(Oc1nsnc1N1CCCCC1)N1CCOCC1,10 µM (active),
COc1ccccc1CCNC(=O)CCn1nc(C)c2c(C)n(-c3ccccc3)nc2c1=O,7.94 µM (active),
Cc1cccc(OCC(=O)NNc2c3ccccc3nc3ccccc23)c1,4.47 µM (active),
Cc1coc2cc3oc(=O)c(CCC(=O)NCCCn4ccnc4)c(C)c3cc12,12.6 µM (active),
Cc1ccc(C(=O)NC2CCCCC2)cc1S(=O)(=O)N1CCCC1,10 µM (active),

Structure (SMILES),Potency,"activity change, negative = inhibition [%]"
O=C(C[n+]1cccc(CNC(=O)c2ccc(OC(F)F)cc2)c1)Nc1ccc(SC(F)F)cc1,1 µM (active),
O=C(Nc1ccccc1SCC1CSc2nc3ccccc3c(=O)n21)c1ccccc1Cl (configuration not stated),11.2 µM (active),
Cn1c(Cc2cccc3ccccc23)nnc1SCc1ccc([N+](=O)[O-])cc1,12.6 µM (active),
C#CCOCCOCCOCCNc1nc(N2CCN(C(=O)Cn3cc(CC(C)O)nn3)CC2)nc(N2CCN(C(=O)[C@H]([C@@H](C)CC)n3cc(CCCN=C(N)N)nn3)CC2)n1 (some centres not stated),1 µM (active),
CCS(=O)(=O)c1nc(S(=O)(=O)c2ccc(C)cc2)c(N2CCC3(CC2)OCCO3)s1,10 µM (active),
Cc1ccccc1NC1=NCC(c2ccc([N+](=O)[O-])cc2)S1 (configuration not stated),11.2 µM (active),
CCC(C(=O)O)C1OC(C(C)C(O)C(C)C(=O)C(CC)C2OC3(C=CC(O)C4(CCC(C)(C5CCC(O)(CC)C(C)O5)O4)O3)C(C)CC2C)C(C)CC1C (configuration not stated),0.178 µM (active),
CCc1nc(Nc2ccncc2)c2oc3ccccc3c2n1,3.98 µM (active),
O=C(/C=C/c1ccc(Cl)c(Cl)c1)NCCCn1ccnc1,12.6 µM (active),
O=C(COC(=O)C1C2CC3OC(=O)C1C3C2)Nc1ccccc1 (configuration not stated),,-15.9
Cc1nc(SC(C)C(=O)NCC2CCCO2)c2cc(-c3ccccc3)sc2n1 (configuration not stated),11.2 µM (active),
CCC1CCCCN1CCCNC(=O)Cn1c(=O)c2cccn2c2cccnc21 (configuration not stated),,-16.3
Cc1oc(-c2ccccc2Cl)nc1Cn1cccc1C1=NC(c2ccccc2)CO1 (configuration not stated),12.6 µM (active),
O=[N+]([O-])c1ccc(Sc2cccc3cccnc23)c([N+](=O)[O-])c1,2.82 µM (active),
O=C(c1cc(COc2ccc(F)cc2Cl)on1)N1CCN(C2CCCCC2)C(=O)C1,11.2 µM (active),
Cc1cccc(C)c1OCCn1nc(C(=O)O)c2ccccc2c1=O,,-21.3
CC(NC(=O)c1cc2sccc2n1C)c1ccc2c(c1)OCCO2 (configuration not stated),,-11.1
O=C(C1CC1)N1CCc2cc(Br)cc(S(=O)(=O)NCc3ccco3)c21,11.2 µM (active),
COc1ccccc1Nc1nnc(SCc2cc(=O)n3ccsc3n2)s1,4.47 µM (active),
